# Test results from the supplement of paper PMC12282887.
# ± gives the standard deviation of the averaged measurements.
# Test system: E. coli BW25113 marRABp lux reporter
# Assay: promoter activity interaction Z-score (Lux/OD deviation from empty-vector control); higher = stronger promoter induction by the compound
# Experimental: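 E. coli BW25113 (wild type or ΔmarA/ΔsoxS/Δrob) carrying pTU175 luxCDABE promoter reporters was grown in LB in 384-well plates at 37°C with each of 94 compounds at 4 two-fold concentrations, in biological duplicates. Luminescence and OD600 were read every 30 min for 12 h and integrated as AUC over 8 h (0-8 h WT, 1-9 h mutants). Lux AUC was divided by OD AUC; the interaction score is the residual of a Huber robust fit of each promoter against the empty-vector control, then Z-transformed per promoter.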
structure (smiles),measurement,setting,value
CC1(C)S[C@@H]2[C@H](/N=C/N3CCCCCC3)C(=O)N2[C@H]1C(=O)O [Mecillinam],promoter activity interaction Z-score,"0.0081 µg/ml, genetic background: wild type",0.0167 ± 0.096
same,promoter activity interaction Z-score,"0.0081 µg/ml, genetic background: ΔmarA",-0.0228 ± 0.035
same,promoter activity interaction Z-score,"0.0081 µg/ml, genetic background: Δrob",0.0796 ± 0.13
same,promoter activity interaction Z-score,"0.0081 µg/ml, genetic background: ΔsoxS",-0.119 ± 0.16
same,promoter activity interaction Z-score,"0.016 µg/ml, genetic background: wild type",-0.158 ± 0.16
same,promoter activity interaction Z-score,"0.016 µg/ml, genetic background: ΔmarA",-0.0902 ± 0.12
same,promoter activity interaction Z-score,"0.016 µg/ml, genetic background: Δrob",0.334 ± 0.2
same,promoter activity interaction Z-score,"0.016 µg/ml, genetic background: ΔsoxS",-0.0159 ± 0.17
same,promoter activity interaction Z-score,"0.033 µg/ml, genetic background: wild type",0.203 ± 0.034
same,promoter activity interaction Z-score,"0.033 µg/ml, genetic background: ΔmarA",0.119
same,promoter activity interaction Z-score,"0.033 µg/ml, genetic background: Δrob",1.33
same,promoter activity interaction Z-score,"0.033 µg/ml, genetic background: ΔsoxS",0.151 ± 0.51
O=C(O)CN(CCN(CC(=O)O)CC(=O)O)CC(=O)O,promoter activity interaction Z-score,"18.3 µg/ml, genetic background: wild type",-0.176 ± 0.11
same,promoter activity interaction Z-score,"18.3 µg/ml, genetic background: ΔmarA",-0.48 ± 0.29
same,promoter activity interaction Z-score,"18.3 µg/ml, genetic background: Δrob",-0.224 ± 0.07
same,promoter activity interaction Z-score,"18.3 µg/ml, genetic background: ΔsoxS",-0.191 ± 0.04
same,promoter activity interaction Z-score,"36.5 µg/ml, genetic background: wild type",-0.238 ± 0.25
same,promoter activity interaction Z-score,"36.5 µg/ml, genetic background: ΔmarA",-0.327 ± 0.086
same,promoter activity interaction Z-score,"36.5 µg/ml, genetic background: Δrob",-0.221 ± 0.16
same,promoter activity interaction Z-score,"36.5 µg/ml, genetic background: ΔsoxS",-0.276 ± 0.012
same,promoter activity interaction Z-score,"73.1 µg/ml, genetic background: wild type",-0.3324 ± 0.002
same,promoter activity interaction Z-score,"73.1 µg/ml, genetic background: ΔmarA",-0.545 ± 0.11
same,promoter activity interaction Z-score,"73.1 µg/ml, genetic background: Δrob",-0.378 ± 0.066
same,promoter activity interaction Z-score,"73.1 µg/ml, genetic background: ΔsoxS",-0.175 ± 0.04
same,promoter activity interaction Z-score,"146.1 µg/ml, genetic background: wild type",0.543 ± 0.16
same,promoter activity interaction Z-score,"146.1 µg/ml, genetic background: ΔmarA",1.07 ± 0.021
same,promoter activity interaction Z-score,"146.1 µg/ml, genetic background: Δrob",1.66 ± 0.58
CC[C@H](C)[C@H](N)C1=N[C@H](C(=O)N[C@@H](CC(C)C)C(=O)N[C@H](CCC(=O)O)C(=O)N[C@H](C(=O)N[C@H]2CCCCNC(=O)[C@H](CC(N)=O)NC(=O)[C@@H](CC(=O)O)NC(=O)[C@H](Cc3cnc[nH]3)NC(=O)[C@@H](Cc3ccccc3)NC(=O)[C@H]([C@@H](C)CC)NC(=O)[C@@H](CCCN)NC2=O)[C@@H](C)CC)CS1 [Bacitracin],promoter activity interaction Z-score,"35.6 µg/ml, genetic background: wild type",0.278 ± 0.2
same,promoter activity interaction Z-score,"35.6 µg/ml, genetic background: ΔmarA",0.153 ± 0.22
same,promoter activity interaction Z-score,"35.6 µg/ml, genetic background: Δrob",-0.0986 ± 0.2
same,promoter activity interaction Z-score,"35.6 µg/ml, genetic background: ΔsoxS",-0.193 ± 0.086
same,promoter activity interaction Z-score,"71.1 µg/ml, genetic background: wild type",-0.0216 ± 0.19
same,promoter activity interaction Z-score,"71.1 µg/ml, genetic background: ΔmarA",-0.262 ± 0.16
same,promoter activity interaction Z-score,"71.1 µg/ml, genetic background: Δrob",-0.251 ± 0.062
same,promoter activity interaction Z-score,"71.1 µg/ml, genetic background: ΔsoxS",-0.169 ± 0.029
same,promoter activity interaction Z-score,"142.3 µg/ml, genetic background: wild type",-0.588 ± 0.2
same,promoter activity interaction Z-score,"142.3 µg/ml, genetic background: ΔmarA",-0.5787 ± 0.0025
same,promoter activity interaction Z-score,"142.3 µg/ml, genetic background: Δrob",-0.542 ± 0.048
same,promoter activity interaction Z-score,"142.3 µg/ml, genetic background: ΔsoxS",-0.36 ± 0.085
same,promoter activity interaction Z-score,"284.5 µg/ml, genetic background: wild type",0.158 ± 0.24
same,promoter activity interaction Z-score,"284.5 µg/ml, genetic background: ΔmarA",0.0811 ± 0.011
same,promoter activity interaction Z-score,"284.5 µg/ml, genetic background: Δrob",-0.159 ± 0.29
same,promoter activity interaction Z-score,"284.5 µg/ml, genetic background: ΔsoxS",0.576 ± 0.23
